# Data from paper PMC12136788.
# Over roughly 5,800 sequences, “enrichment r” has its median near 0.68; the highest 2% begin near 11. Many of the other results were omitted from the sample, so the highest values are more common in it than they were.
# T1: UNK ZnF1-6 (called full-length) (human, UniProt Q9C0B0 30-357)
# T1 sequence: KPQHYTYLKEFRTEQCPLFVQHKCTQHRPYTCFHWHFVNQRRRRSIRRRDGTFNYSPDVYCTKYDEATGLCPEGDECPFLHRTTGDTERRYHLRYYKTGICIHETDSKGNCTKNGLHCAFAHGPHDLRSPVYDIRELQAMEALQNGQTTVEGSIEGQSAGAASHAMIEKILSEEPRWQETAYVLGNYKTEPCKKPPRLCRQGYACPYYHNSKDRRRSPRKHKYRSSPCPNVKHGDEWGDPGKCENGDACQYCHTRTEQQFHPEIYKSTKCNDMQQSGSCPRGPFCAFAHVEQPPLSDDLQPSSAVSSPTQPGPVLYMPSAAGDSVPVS
# B1: chr1:162783069:162783171:+|3pUTR|ENSG00000162733|unk|FALSE|unique (ssRNA)
# RNA: GGGAGUUCUACAGUCCGACGAUCUGAAAGUAGUUCAAAUUUGAAUUAGAAGAAUGAAGCUAGGACUUAUUUGGAAAAGGAGAUAGAAAAAAAAUGAUCAGAAACUGUGGGGCCUUAUUACCUUUGCAGUAAGUUAUCUUCUUCCAACAGAGGAUUGAGCAUCA
# B2: chr15:64957256:64957357:+|3pUTR|ENSG00000166839|msi1|FALSE|unique (ssRNA)
# RNA: GGGAGUUCUACAGUCCGACGAUCGCUGGAAAAUUGAAACAUAAUUUCACAAUUAUUCCUUUUUCCACCUUAAAUAAUAAGAGUAGAAUACUUUCUGUGUUUUUAUCUUAUACACAUGAAUAAAUGCUAUGGCUUAUCACAGUUCAACAGAGGAUUGAGCAUCA
# B3: ENSG00000114744:stop:overlap|stop_codon|ENSG00000114744|stop_codon|NA|stop_codon (ssRNA)
# RNA: GGGAGUUCUACAGUCCGACGAUCAACAAGCAUUGGAAGAGAUGAAGACAAAUCACUGUAGGAGAGUUGUUCGCAACAUCAAGUAGUACCAGUUUUAAGGUUUUAAUUCAUUUGAAUCACUUAUGAAUUGAUGAUAUACAGCAACAACAGAGGAUUGAGCAUCA
# B4: ENSG00000066855:stop:overlap|stop_codon|ENSG00000066855|stop_codon|NA|stop_codon (ssRNA)
# RNA: GGGAGUUCUACAGUCCGACGAUCGAGUGUUGUCCCUUCCAGCUGGCUUUAUUCAGCCCCACGUGUCCAAGCAUUGUCUGGGAUAGCCUUGUAUUGGAAAACCUGGCCCAUUCUGUAAAUAAAGGCUCCACUAGAAAAGACUCGCAACAGAGGAUUGAGCAUCA
# B5: chr1:184691659:184691688:-|3pUTR|ENSG00000116406|msi1_unk|FALSE|overlapping (ssRNA)
# RNA: GGGAGUUCUACAGUCCGACGAUCCUCCAACGUUGUAAUUACAACUCUACAUUCAUUUACUUACUUGACAUACUGCCACAAAGUAGUUUUUGAGUUCAUUAAAAAUUCCAAAGGCAUUAGUUGUUUUUUUUUUUUUUAGUGUUUCAACAGAGGAUUGAGCAUCA
# B6: chr15:93027272:93027374:+|3pUTR|ENSG00000173575|unk|total|mutant (ssRNA)
# RNA: GGGAGUUCUACAGUCCGACGAUCCCAGGAAUCUGUGAGGAUGGUAUUCCCUGGAGUCUGGCUUUGAAAGAUUUCAUUGUUGGCCGAAAUAACAGGUUGAGAAAGAGGGAGUCCGCAUCACCUAAAACCUGCACGUGAACAAGGCAACAGAGGAUUGAGCAUCA
# B7: ENSG00000141127:stop:overlap|stop_codon|ENSG00000141127|stop_codon|NA|stop_codon (ssRNA)
# RNA: GGGAGUUCUACAGUCCGACGAUCAUUCAUCAUGUAUGGAGCUAUCAAAGAAAAUUGCAGACUUUUUCCCCCUUUCUCUUCUCUAGGCGGCUAGGGGUGGAGAUGGGCAAAGUGCAGGUUUACCAGGAACCUAACAGAGAAACACAACAGAGGAUUGAGCAUCA
# B8: chr22:31279490:31279591:+|3pUTR|ENSG00000182541|msi1|total|mutant (ssRNA)
# RNA: GGGAGUUCUACAGUCCGACGAUCAGCAGCUUGGGCUGGGAAGAGGUGGUGGCAGAGUCUCAAAGCUGAGAUGCUGAGAGAGACCGCUCCCUGAGCUGGGCCAUCUGACUUCUACCUCCCAUGUUUGCUCUCCCAACUCAUCCGCAACAGAGGAUUGAGCAUCA
# B9: chr5:43295829:43295944:-|CDS|ENSG00000112972|unk|total|mutant (ssRNA)
# RNA: GGGAGUUCUACAGUCCGACGAUCAAUAUCCCCGCUUUAUUCUAAAGUCAAACUUUAAAAUUUCAUGGCUUAUAUGAAUUUCACCGUUUCCUUGGACUUCUCUUUCAGAGGGAAAUGAUAAAGAUUUUACCUUGAAUGAUUUUGCAACAGAGGAUUGAGCAUCA
# B10: chr12:76028505:76028606:-|3pUTR|ENSG00000139289|msi1|total|mutant (ssRNA)
# RNA: GGGAGUUCUACAGUCCGACGAUCAAGUCUUGGUCAGUAUUUUUCCAGCAUUUAAAUUGAAACGGUCAGUAUCCGACCACUGCCCGGUUAUGCCGUCAAGAAAUAAAAACCGAAUUACAUGCUACAGAUGUCUUUAUUCUCCUUCAACAGAGGAUUGAGCAUCA
# B11: ENSG00000198589:be:win_5851|CDS|ENSG00000198589|bound_else_gene|NA|bound_elsewhere_windowed (ssRNA)
# RNA: GGGAGUUCUACAGUCCGACGAUCACUCAACUAAUCCAGAAAAUUAUCAACAUUCUCACAGACAAGCAUGGAGCCUGGGGAAAUUCUGCAGUGAGUCGUCCUCUUGAGUUCUGGCGCCUUGACUACUGGGAAGAUGACUUGCGGCAACAGAGGAUUGAGCAUCA
# B12: chr19:14961309:14961997:-|three_prime_utr|ENSG00000105143|control|control|control (ssRNA)
# RNA: GGGAGUUCUACAGUCCGACGAUCGAUUCACUUACCCACUCACCAACUCAUUCAUUCAUGUCUUUCUGGGAUGAUUUCAUCACUAGUUGACUUCCUUGUUCAUCUGUUCAUUCAUUCAUUCUUCUAUGCAUUGGUUAGUUCAUGCAACAGAGGAUUGAGCAUCA
# B13: chr15:60347444:60347559:-|3pUTR|ENSG00000182718|msi1_unk|total|mutant (ssRNA)
# RNA: GGGAGUUCUACAGUCCGACGAUCUAACAGUCCCCGUGGCCAUCCCUGUGAGGGUGACGUCCGCAUUACCCCCAACCUCAUUUCCGUUGCCUAAGCAUUGCCUGGCCUUCCUGUCCCGUCUCUCCUGUAAGCCAAAGAAAUGAACAACAGAGGAUUGAGCAUCA
# B14: chr16:5044585:5044836:-|CDS|ENSG00000153446|control|control|control (ssRNA)
# RNA: GGGAGUUCUACAGUCCGACGAUCGAGUAGCUGGGACUACAGGAGCGUGCCACCAUACCUGGCUAAUUUUUAUAUUUUUUUAGUAGAGACAGGGUUUCAUCAUGUUGCUCAUGCUGGUCUCGAACUCCUGAUCUCAAGAGAUCCCAACAGAGGAUUGAGCAUCA
# B15: chr5:144162273:144162391:-|CDS|ENSG00000145817|unk|total|mutant (ssRNA)
# RNA: GGGAGUUCUACAGUCCGACGAUCCCCACCGGCUGGCAAAAUCCAGUUUGGCUAUGUAUACGGGAUCAGUGCAAUUGGAUGUCCCGGAAUGUUUUGUUUAUUAAACUUAAUGAGUAUGACAGGUGUUUCAUUUGGUUGUGUGGCCAACAGAGGAUUGAGCAUCA
# B16: chr5:72990507:72990614:+|CDS|ENSG00000157107|unk|FALSE|unique (ssRNA)
# RNA: GGGAGUUCUACAGUCCGACGAUCGUAUGGGAUGUAUUCAAAACAUCUACAGAGAAAUUAGCAAAUUGUCACUUGGAUCUUGUUAGAAAAUUACAAGAAUUAAUAAAGGAAGUUCAGAAGUAUGGAGAAGAACAAGUAAAGUCUCAACAGAGGAUUGAGCAUCA
# B17: chr4:185586528:185586629:-|3pUTR|ENSG00000154556|msi1|FALSE|unique (ssRNA)
# RNA: GGGAGUUCUACAGUCCGACGAUCAUCCAUAUGAUAUGUUGUACAUUUUAUGGAAAUGUAAUAGAAUCUCACACAUUAUUUUAUAGAAAUAGAGUACAGAAGCAUCACAAGUAUUAAAGUUGGUUUUAGCAAGGAUUAGGAUUACAACAGAGGAUUGAGCAUCA
# B18: chr2:11642538:11642650:+|3pUTR|ENSG00000196208|unk|total|mutant (ssRNA)
# RNA: GGGAGUUCUACAGUCCGACGAUCCGAAGAGUUGAUGUCAAUCUUUUUUUCCUAAGAAAAAAAGUCCGCGAGUAUUAAAUAUUCCGAUCAAUGUUUAUAAAAUGAUUACUUUGUAUAUCUCAUUAUUCCUAUUUUGGAAUAAAACAACAGAGGAUUGAGCAUCA
# B19: chr3:11557766:11557867:-|3pUTR|ENSG00000144560|msi1|total|mutant (ssRNA)
# RNA: GGGAGUUCUACAGUCCGACGAUCCUGGACUGCAGACUCUACCAAUCACGGGCAUUUUAUCUUCUCUGAACACUGCAGUUUGUCCGACCCGAGCUGAGGUUGGAGGAUUCCACCGUGCUUUAAACGUGAUGCAUGUUUUAAUGGCAACAGAGGAUUGAGCAUCA
# B20: ENSG00000136451:be:win_3101|3pUTR|ENSG00000136451|bound_else_gene|NA|bound_elsewhere_windowed (ssRNA)
# RNA: GGGAGUUCUACAGUCCGACGAUCUUCCAUUUAUACCCUACUGUGUCAGUUCAAGCAUCAAAAUACCUUGCAUCUGAGACAGACUUCCUACAUCAGGGACAGGUAUCUGUGUGUCAUUAUACAAAACAGUUCUAGGGGGUUGAACAACAGAGGAUUGAGCAUCA
# B21: ENSG00000136451:be:win_3251|3pUTR|ENSG00000136451|bound_else_gene|NA|bound_elsewhere_windowed (ssRNA)
# RNA: GGGAGUUCUACAGUCCGACGAUCCUUAGUGUAAAAUAAUUUUAUAAAUGAUCUUUUGUACUUUAGGACAUUAAAUUGUACAACUUUUGUAUAUAUAAAAGCUUAGGAACUUUCUGUUUAGCAGGAAGGCAACACAUUCCUACACAACAGAGGAUUGAGCAUCA
# B22: ENSG00000136451:be:win_3151|3pUTR|ENSG00000136451|bound_else_gene|NA|bound_elsewhere_windowed (ssRNA)
# RNA: GGGAGUUCUACAGUCCGACGAUCUGAGACAGACUUCCUACAUCAGGGACAGGUAUCUGUGUGUCAUUAUACAAAACAGUUCUAGGGGGUUGAACUACAUAGUAAAAAAAUAAAAUAAAUAGUACUUAGUGUAAAAUAAUUUUACAACAGAGGAUUGAGCAUCA
# B23: ENSG00000136451:be:win_3201|3pUTR|ENSG00000136451|bound_else_gene|NA|bound_elsewhere_windowed (ssRNA)
# RNA: GGGAGUUCUACAGUCCGACGAUCAACAGUUCUAGGGGGUUGAACUACAUAGUAAAAAAAUAAAAUAAAUAGUACUUAGUGUAAAAUAAUUUUAUAAAUGAUCUUUUGUACUUUAGGACAUUAAAUUGUACAACUUUUGUAUAUCAACAGAGGAUUGAGCAUCA
# B24: chr17:57972098:57972209:-|3pUTR|ENSG00000136451|unk|FALSE|bound_elsewhere (ssRNA)
# RNA: GGGAGUUCUACAGUCCGACGAUCCUAGAAUGUGGUUGUCAGAACCCUGAAAGUAUUAGUUCUAAAAAAAAAAAGAUAUAUACUAGAAGUAAUUGUUUUAUCAAUUCAUUGUAUAAUAAACAGGAGUGAGACUUCAUUGUAUGACAACAGAGGAUUGAGCAUCA
# B25: chr15:60490033:60490134:-|3pUTR|ENSG00000069667|unk|FALSE|unique (ssRNA)
# RNA: GGGAGUUCUACAGUCCGACGAUCUGCUGGAUUUGGGACAUGCUUUUCUCUUUAAAUACAUAAUAUCAUUAUAUAAAUUAUUCUAGAGUGUAUUUAAUUAGGAUAAAAUUACUUCCUUAGUAUGGAUAUUUGACAUCUAUAGGGCAACAGAGGAUUGAGCAUCA
# Molecular target: T1, UNK ZnF1-6 (called full-length)
# Assay: nsRBNS (natural sequence RNA bind-n-seq); RBNS binding buffer (assumed for nsRBNS): 25 mM Tris pH 7.5, 150 mM KCl, 3 mM MgCl2, 0.01% Triton X-100, 500 ug/ml BSA, 20 U/ml SUPERase-In, 4 C; UNK is unkempt and MSI1 is Musashi-1; names of the RNAs are library labels; protein concentration not given here; high values mean tight binding
row,Binder,binding signal [enrichment R]
1,B1,1.05
2,B2,0.535
3,B3,2.3
4,B4,0.862
5,B5,8.44
6,B6,0.486
7,B7,0.392
8,B8,0.701
9,B9,0.421
10,B10,0.271
11,B11,0.85
12,B12,0.569
13,B13,0.662
14,B14,2.13
15,B15,0.596
16,B16,3.86
17,B17,11.6
18,B18,0.544
19,B19,0.682
20,B20,0.463
21,B21,6.05
22,B22,44
23,B23,96.7
24,B24,4.83
25,B25,4.69
